Test results published in PubChem BioAssay AID623868 (Vanderbilt High Throughput Screening Facility, 2012).
Out of some 2,100 compounds screened, about 760 (36%) were called active. The list is a sample of the results. Unmarked numbers belong to inactive results.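 The calls were made as follows: active = thallium-flux fluorescence traces judged by eye to show enhanced or reduced glutamate response, manual score 1 or -1, so both directions (some results past the limit were not filed as active); inactive = the rest, including fluorescent or raised-baseline compounds.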

test: thallium influx changes without GIRK channels – cell-based, HEK-293 rmGlu8, no GIRK, thallium flux, counter-screen for GIRK activator project, confirmation (AID 623868); settings: thallium flux fluorescence, at 10 µM, actives lie on both sides, codes: 1 enhancer, -1 blocker, 0 none, thallium stimulus containing EC20 glutamate;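 also: extra codes mark interference with 3 for fluorescent and 4 for baseline rise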

SMILES | manual score
CC(Sc1nnnn1C)C(=O)Nc1ccc(Oc2ccccc2)cc1 (stereo not given) | 0.5
COc1ccc(OCCCN2CCCCCC2)cc1 | 0
COc1ccc(C(=O)N/N=C/c2ccc3cccc(OCc4ccccc4)c3n2)cc1 | 1 (active)
O=C(COc1ccc2ccccc2c1CN1CCOCC1)N1CCc2ccccc21 | 0
CC(=O)Nc1ccc(Oc2ncccn2)cc1 | 0
CCC1(C)Cc2c(sc3[nH]c(=S)n(Cc4ccccc4)c(=O)c23)CO1 (stereo not given) | 1 (active)
O=c1c(O)c(-c2cccs2)oc2ccccc12 | 3
Cc1ccccc1NC(=S)NC(=O)CCc1ccccc1 | 1 (active)
O=C(N/N=C1/C(=O)c2cccc3cccc1c23)c1ccc(Cl)cc1 | 1 (active)
O=C(COc1ccccc1)NC(=S)Nc1cccc([N+](=O)[O-])c1 | 1 (active)
Cc1ccc(-n2nc(-c3cccs3)cc2C(=O)NCC2CCCO2)c(C)c1 (stereo not given) | -0.5
COc1cccc(NC(=S)N/N=C2/CCCCc3ccccc32)c1 | 1 (active)
COC(=O)c1c(NC(=S)Nc2ccc(F)cc2[N+](=O)[O-])sc2c1CCCCC2 | 1 (active)
CCc1nnc(NC(=O)CSc2nnc(C3CCCCC3)n2-c2cccc(Cl)c2)s1 | -0.5
CCOC(=O)N/N=C/c1c(C)nn(-c2ccccc2Cl)c1Cl | 0
Cc1ccc(-n2nnnc2-c2nc3ccccc3s2)cc1 | 0
Fc1ccc2nc(-c3ccccc3)nc(SCc3nnc(-c4ccccc4)o3)c2c1 | 1 (active)
O=C1CS/C(=N\C(=O)N2c3ccccc3Sc3ccccc32)N1 | 0
S=C(NCc1cccs1)Nc1cccc(Cl)c1 | 0
CC1(c2ccccc2)CC(C)(C)N2C(=O)/C(=C3\SC(=S)NC3=O)c3cccc1c32 (stereo not given) | 1 (active)
N#C/C(=C/C=C/c1ccccc1)C(=O)Nc1ccccc1 | 0
COC(=O)c1ccccc1NC(=S)NC(=O)COc1ccccc1 | 1 (active)
COc1cc(NC(=O)Cn2nnc(-c3ccccc3N)n2)cc(OC)c1 | 0
O=C(NC(=S)Nc1ccc(N2CCOCC2)c(Cl)c1)c1cncc(Br)c1 | 1 (active)
O=C(NCc1ccc2c(c1)OCO2)C1CCN(Cc2cnn(-c3ccccc3)c2-n2cccc2)CC1 | 0
COc1ccc(-n2c(=S)[nH]c3ccccc32)cc1 | 1 (active)
CSc1ccccc1NC(=O)Nc1ccccc1 | 0

SMILES | manual score
CO/N=C(\Cn1ncc(N2CCCC2)c(Br)c1=O)c1ccc(Cl)cc1 | 0
Cc1cccc(C)c1NC(=S)NC(=O)c1ccccc1F | 1 (active)
COc1ccc(CNC(=O)CSCc2ccccc2Cl)cc1 | -0.5
CCN(CC)c1ccc(/C=C2/C(=O)c3ccc(C(=O)O)cc3C2=O)cc1 | 3
O=C(Nc1ccccc1-c1nnn(CC(=O)N2CCc3ccccc3C2)n1)C1CCC1 | -1 (active)
S=c1nc(C2CC2)[nH]c2ccccc12 | 1 (active)
CCCCn1c(=O)[nH]c2nc3cc(N)ccc3nc2c1=O | 3
O=C(CSc1nnnn1-c1ccc(O)cc1)Nc1cccc(S(=O)(=O)N2CCCC2)c1 | 0
N/C(=N/O)c1nc(N2CCCC2)nc(N(c2ccccc2)c2ccccc2)n1 | 0
CCOc1ccc(C2=NNC(c3cccs3)=Nc3ccc(OC)cc32)cc1 | 0
O=C(Nc1ccccc1)Nc1nccs1 | -0.5
CCCOc1ccc(C(=O)NNC(=S)NC(=O)CC)cc1 | 1 (active)
O=C(CN1CCN(Cc2ccccc2)CC1)Nc1cccc(C(F)(F)F)c1 | 0
CC(C)NC(=O)c1nc2ccccc2s1 | 0
CCOC(=O)N1CCN(C(=O)CN(Cc2ccccc2)S(=O)(=O)c2ccc(OC)c(C)c2)CC1 | 0
CCSc1nc(-c2ccccc2)c(C#N)c(=O)[nH]1 | -1 (active)
CCC(CC)c1nnc(NC(=O)C2COc3ccccc3O2)s1 (stereo not given) | 0
Cc1cc(C(=O)OCC(=O)Nc2ccc(F)cc2)c(C)o1 | 0
CCc1c(C)sc(NC(=O)CCc2ccc(OC)cc2)c1C(N)=O | 0
CCC(c1nnnn1Cc1ccc(OC)cc1)N(CCCO)Cc1cc2cc3c(cc2[nH]c1=O)OCO3 (stereo not given) | 0
O=c1c2ccccc2nc(-c2ccccc2)n1/N=C/c1ccc([N+](=O)[O-])cc1 | 0
CCN1CCCC1CNC(=O)C1CCN(Cc2nc(-c3cccc(Br)c3)oc2C)CC1 (stereo not given) | 0
CCCCN(Cc1ccccc1)S(=O)(=O)c1ccc2[nH]c(=O)oc2c1 | 0
CCN1CCN(CCCOc2ccc(-c3ccccc3)cc2)CC1 | 0
CC1Cc2ccccc2N1C(=S)NC(=O)c1ccc(Cl)cc1Cl (stereo not given) | 1 (active)
CCOc1cc(N2CCOCC2)c(OCC)cc1NC(=O)COC(=O)CCc1c[nH]c2ccccc12 | 0
CCCCN(CCCC)C(=S)NC(=O)C(C)(C)C | 1 (active)

SMILES | manual score
Oc1ccc2ccc3cccc[n+]3c2c1 | 3
Cc1ccc(C(=O)NC(=S)Nc2ccccc2C(F)(F)F)cc1C | 1 (active)
C/C(=N\NC(=O)c1cccc(F)c1)c1ccc(Br)s1 | 1 (active)
Cc1ccc(OCC(O)Cn2c(=N)n(Cc3ccccc3)c3ccccc32)cc1 (stereo not given) | 0
CCOc1ccc(N2C(=O)c3ccccc3C2O)cc1 (stereo not given) | 0
CCN(CC)S(=O)(=O)c1cc(NC(=O)Cn2cnc3ccccc3c2=O)ccc1C | 0
Cc1ccc(OCC(=O)Nc2ccc(C)c(S(=O)(=O)N3CCCCC3)c2)c([N+](=O)[O-])n1 | 0
O=C(CSc1nc2ccc(Cl)cc2[nH]1)Nc1ccc2c(c1)CCC2 | 0
COc1ccc(Cl)cc1C(=O)CSc1nnnn1C1CCCC1 | 0
CCCOc1cccc(-c2cc(-c3n[nH]c(=S)n3CC)c3ccccc3n2)c1 | 1 (active)
CCC(=O)N1c2ccc(C)cc2C2=NNC(=S)NC21O (stereo not given) | 1 (active)
O=C1CC(C(=O)Nc2ccc(Br)cc2)C2(CCCC2)O1 (stereo not given) | 0
C=CCOc1cccc(C2C(C(=O)c3ccc(C)o3)=C(O)C(=O)N2c2nccs2)c1 (stereo not given) | 3
CCc1ccc(C(=O)OCC(=O)Nc2cccc(S(=O)(=O)NC3=NCCCCC3)c2)cc1 | 0
Cc1ccnc(NC(=S)NC(=O)/C=C/c2ccco2)c1 | 0
Cc1ccc2cccc(S(=O)(=O)N3CCN(c4ccccc4F)CC3)c2n1 | 0
CN=C1SC(C(=O)O)CC(=O)N1C (stereo not given) | 0
COc1cccc(N2CCN(c3c4c(nc5ncnn35)CCC4)CC2)c1 | 0
CCCOC(=O)NC(CC)COC(=O)Nc1cccc(C)c1C (stereo not given) | 0
Cc1cnc(NC(=O)CSc2nc3ccccc3c(=O)[nH]2)s1 | 0
Fc1cc(Br)ccc1NC(=S)NCCc1ccccc1 | 0
CCOc1ccc2nc(/N=C/c3c(C)[nH]n(-c4ccccc4)c3=O)sc2c1 | 1 (active)
O=C(NNC(=O)c1sccc1-n1cccc1)c1cccc(Cl)c1 | 1 (active)
Fc1ccc(-c2nnc3ccc(N4CCc5ccccc5C4)nn23)cc1 | 0
CC(C)CC(=O)CN1C(=O)C2(OCCO2)c2ccccc21 | 0
CCn1c(=S)[nH]c2cc(C(=O)OC)ccc2c1=O | 1 (active)
O=C(c1oc(=O)c2ccccc2c1-c1ccccc1)N1CCN(C2CCCCC2)CC1 | 0

SMILES | manual score
C=CCn1c(N)c(C(=O)OC(C)(C)C)c2nc3ccccc3nc21 | -1 (active)
N#C/C(=C/c1ccc(N2CCOCC2)o1)c1nc2ccccc2[nH]1 | 3
COc1cccc(NC(=O)COc2ccc(C)cc2)c1 | 0
Fc1cccc2sc(Nc3nnc(-c4ccco4)o3)nc12 | 1 (active)
COC(=O)c1ccc(NS(=O)(=O)c2ccc(SC)cc2)cc1 | 0
O=C(Nc1ccc(Cl)cc1)NC1CCCCC1Cc1ccco1 (stereo not given) | 0
Cn1c(N2CCCC2)nc2c1c(=O)n(Cc1ccc(Cl)cc1)c(=O)n2C | 0
COC(=O)Cn1c(CN2CCc3ccccc3C2)nc2c1c(=O)n(C)c(=O)n2C | 0
O=c1cc(CN2CCOCC2)nc(C2CC2)[nH]1 | 0
Cc1ccc([N+](=O)[O-])cc1NC(=S)NC(=O)c1ccco1 | 1 (active)
CC1CSc2ccccc2NC1=S (stereo not given) | 0
CC(Oc1ccc(Cl)cc1Cl)C(=O)NC(=S)N1CCc2ccccc21 (stereo not given) | 1 (active)
Nn1c(SC/C=C/c2ccccc2)nnc1-c1ccccn1 | 0
Cc1ccccc1N=Nc1ccc(O)c2ncccc12 | 1 (active)
CCn1c(SCc2ccc(Cl)cc2)nnc1-c1ccccc1 | 0
Cc1cccc(C(=O)NNC(=O)C(=O)NC(C)(C)C)c1 | 1 (active)
O=C(NC(=S)Nc1cc(C(F)(F)F)ccc1Cl)c1ccccc1 | 0
Fc1ccc(/C=N/n2c(-c3cccs3)n[nH]c2=S)cc1 | 1 (active)
CCN(CC)CCN1C(=O)c2oc3ccccc3c(=O)c2C1c1ccc(C)cc1 (stereo not given) | 0
O=C(Nc1cccs1)Nc1c(F)c(F)c(F)c(F)c1F | 0
S=c1nc[nH]c2c1sc1nc(-c3ccccc3)c3c(c12)CCCC3 | 1 (active)
CC1CCCC(NC(=S)NC(=O)c2ccccc2Br)C1C (stereo not given) | 1 (active)
O=c1[nH]c2ccc(Cl)cc2c(=O)n1Cc1ccco1 | 0
COC(=O)c1ccc(C)c(NC(=O)CN2C(=O)c3ccccc3S2(=O)=O)c1 | 0
